Hit rate of the full screen: of about 5,500 compounds, about 2,000 (36%) were called active. About 18% were inconclusive and are not listed. Rule as the data show it: active = normalized growth mostly below about 0.91 (no sharp cut-off); inconclusive = no clear call, values can overlap the other calls; inactive = mostly above about 0.92. The list shows a part of the results.
Assay: chemical genetic growth profiling, strain panel (AID 1159580);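 also: tested at 20 µM; growth read once vehicle control cultures reached saturation at 30 °C; 1 = growth at the plate median or of vehicle wells; lower values mean less growth of the strain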
Conditions: growth OD

Measured: normalized growth

NS(=O)(=O)c1ccc(-n2ncc3ccccc3c2=O)cc1
inactive: S. cerevisiae deletion strains, locus YAL013W, strain DEP1, stronger effect = lower value 1.02 | S. cerevisiae deletion strains, locus YBR229C, strain ROT2, stronger effect = lower value 1.01 | S. cerevisiae deletion strains, locus YCL061C, strain MRC1, stronger effect = lower value 1.01 | S. cerevisiae deletion strains, locus YDL101C, strain DUN1, stronger effect = lower value 1.04 | S. cerevisiae deletion strains, locus YDL134C, strain PPH21, stronger effect = lower value 1.02 | S. cerevisiae deletion strains, locus YDR150W, strain NUM1, stronger effect = lower value 0.989 | S. cerevisiae deletion strains, locus YEL061C, strain CIN8, stronger effect = lower value 0.987 | S. cerevisiae deletion strains, locus YGR078C, strain PAC10, stronger effect = lower value 1.02 | S. cerevisiae deletion strains, locus YHR030C, strain SLT2, stronger effect = lower value 1.05 | S. cerevisiae deletion strains, locus YHR087W, strain rtc3, stronger effect = lower value 1 | S. cerevisiae deletion strains, locus YJR043C, strain POL32, stronger effect = lower value 1.01 | S. cerevisiae deletion strains, locus YJR075W, strain HOC1, stronger effect = lower value 1.02 | S. cerevisiae deletion strains, locus YKL190W, strain CNB1, stronger effect = lower value 1 | S. cerevisiae deletion strains, locus YLR039C, strain RIC1, stronger effect = lower value 1.01 | S. cerevisiae deletion strains, locus YLR058C, strain SHM2 (second series), stronger effect = lower value 0.994 | S. cerevisiae deletion strains, locus YLR085C, strain ARP6, stronger effect = lower value 0.984 | S. cerevisiae deletion strains, locus YLR262C, strain YPT6, stronger effect = lower value 1.06 | S. cerevisiae deletion strains, locus YML094W, strain GIM5, stronger effect = lower value 0.986 | S. cerevisiae deletion strains, locus YMR219W, strain ESC1, stronger effect = lower value 1 | S. cerevisiae deletion strains, locus YMR263W, strain SAP30, stronger effect = lower value 1.01 | S. cerevisiae deletion strains, locus YMR307W, strain GAS1, stronger effect = lower value 0.981 | S. cerevisiae deletion strains, locus YNL153C, strain GIM3, stronger effect = lower value 0.996 | S. cerevisiae deletion strains, locus YNL298W, strain CLA4 (second series), stronger effect = lower value 1.01 | S. cerevisiae deletion strains, locus YNL322C, strain KRE1, stronger effect = lower value 1.01 | S. cerevisiae deletion strains, locus YNR030W, strain Alg12, stronger effect = lower value 1.01 | S. cerevisiae deletion strains, locus YPL055C, strain LGE1, stronger effect = lower value 1.02 | S. cerevisiae deletion strains, locus YPL241C, strain CIN2, stronger effect = lower value 1.03 | S. cerevisiae deletion strains, locus YPR135W, strain CTF4, stronger effect = lower value 1.06 | S. cerevisiae strains, strain wild type, stronger effect = lower value 1.01

Source: PubChem BioAssay AID1159580 (chemical genetic matrix, 2015)
